Reference: PubChem BioAssay (Tox21)
Active and inactive are the calls of the source. The call rests on the fitted dose curve.

target: Acetylcholinesterase (Homo sapiens) (UniProt P22303); test: Acetylcholinesterase (AChE) small molecule antagonists: enzyme-based qHTS assay with human liver microsomes (AID 1347399); conditions: Potency: qHTS inhibition; outcome: qHTS inhibition; series mostly up to 115 µM; activity change, negative = inhibition: at the top concentration; further: nearly all actives have a fitted effect of over 60% in size
Sequence (P22303 whole entry, looked up): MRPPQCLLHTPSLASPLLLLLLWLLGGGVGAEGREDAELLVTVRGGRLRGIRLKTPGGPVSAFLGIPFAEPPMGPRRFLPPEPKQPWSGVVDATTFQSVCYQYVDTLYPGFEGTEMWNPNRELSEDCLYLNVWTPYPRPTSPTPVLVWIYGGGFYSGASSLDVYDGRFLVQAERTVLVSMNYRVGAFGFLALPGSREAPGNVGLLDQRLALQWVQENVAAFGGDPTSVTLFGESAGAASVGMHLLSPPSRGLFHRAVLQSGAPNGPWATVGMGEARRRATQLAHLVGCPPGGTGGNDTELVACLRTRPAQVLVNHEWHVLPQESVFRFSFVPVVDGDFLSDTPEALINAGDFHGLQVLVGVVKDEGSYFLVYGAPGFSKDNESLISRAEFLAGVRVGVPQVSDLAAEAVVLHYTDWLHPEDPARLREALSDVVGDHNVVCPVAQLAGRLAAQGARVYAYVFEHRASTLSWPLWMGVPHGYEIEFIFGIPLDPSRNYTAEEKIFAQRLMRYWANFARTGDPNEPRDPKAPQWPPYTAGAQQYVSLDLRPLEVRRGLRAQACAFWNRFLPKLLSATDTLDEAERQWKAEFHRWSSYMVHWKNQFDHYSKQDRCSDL
Procedure, shortened: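 Recombinant human AChE (50 mU/mL in the enzyme mix) and human liver microsomes (0.25 mg/mL final) were preincubated with compound and NADPH (0.25 mg/mL final) for 30 min at 37 C. Acetylthiocholine/DTNB was then added; thiocholine was read colorimetrically after 10 min at room temperature.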
On the % scale 0 is the no-effect control and ±100 the full control effect.

Row | Structure (SMILES) | Potency | activity change, negative = inhibition | outcome
1 | Oc1ccc(/C=C/c2cc(O)cc(O)c2)cc1 | inactive | – | –
2 | CC(C)C[C@H](NC(=O)[C@H](CCc1ccccc1)NC(=O)CN1CCOCC1)C(=O)N[C@@H](Cc1ccccc1)C(=O)N[C@@H](CC(C)C)C(=O)[C@@]1(C)CO1 | – | -1.08% [at 53 µM] (inactive) | –
3 | CC(C)(C)OC(=O)c1cccc(N)c1 | – | -1.29% (inactive) | –
4 | Nc1ncnc2c1ncn2[C@@H]1O[C@H](COP(=O)(O)O)[C@@H](O)[C@H]1O | – | 0.44% [at 53 µM] (inactive) | –
5 | C/C=C/C(=O)C1=C(C)CCCC1(C)C | – | 0% (inactive) | –
6 | CCNC(=O)/C=C/c1cccc(Br)c1 | – | -0.168% [at 53 µM] (inactive) | –
7 | Cc1cc(C)cc(O)c1 | inactive | – | –
8 | O=C(O)CCCCCCCC(=O)O | inactive | – | –
9 | O=S(=O)(O)c1ccc(O)cc1 | inactive | – | –
10 | COc1ccc2[nH]cc(CCNC(C)=O)c2c1 | inactive | – | –
11 | COc1c(Cl)ccc(Cl)c1C(=O)O | inactive | – | –
12 | COc1cc(S(=O)(=O)Nc2ccccc2)c(OC)cc1N | – | 0.14% (inactive) | –
13 | N[C@H](C(=O)O)c1ccc(O)cc1 | – | -0.0013% [at 23.6 µM] (inactive) | –
14 | CCCCCCCCCCCCOCCO | inactive | – | –
15 | O=C(O)CNc1ccccc1 | – | 0.854% (inactive) | –
16 | CC(C)Oc1ccccc1O | – | 1.66% (inactive) | –
17 | NS(=O)(=O)c1ccc(Cl)c(S(N)(=O)=O)c1 | – | -0.464% [at 53 µM] (inactive) | –
18 | COc1ccc(CCC(C)=O)cc1 | inactive | – | –
19 | CC(=O)c1ccc(O)cc1 | inactive | – | –
20 | CC(=O)N[C@H]1[C@H]([C@H](O)[C@H](O)CO)OC(C(=O)O)=C[C@@H]1N=C(N)N | – | -1.95% [at 53 µM] (inactive) | –

Row | Structure (SMILES) | Potency | activity change, negative = inhibition | outcome
21 | CC(C)Cc1ccccc1 | inactive | – | –
22 | CC1(C)CCC[C@]2(C)[C@H]3CC(=O)O[C@]3(C)CC[C@@H]12 | – | -3.88% (inactive) | –
23 | c1ccc2[nH]ccc2c1 | inactive | – | –
24 | O=c1[nH]c2ccccc2c(=O)n1CCCl | – | -0.718% [at 53 µM] (inactive) | –
25 | CCC(C)(C)CC | – | -3.94% (inactive) | –
26 | C=C(C)C(=O)OCC(C)O (stereo not given) | inactive | – | –
27 | Nc1ccc(C(=O)Oc2ccccc2)c(O)c1 | – | -1.26% [at 53 µM] (inactive) | –
28 | CC(C)CCCCCCOC(=O)C1CCCCC1C(=O)OCCCCCCC(C)C (stereo not given) | – | -0.0252% (inactive) | –
29 | Cc1ccc2c(ccc3ccccc32)c1 | – | -0.686% (inactive) | –
30 | FB(F)F | – | 0.162% (inactive) | –
31 | O=C=NCc1cccc(CN=C=O)c1 | – | 0.648% [at 23.6 µM] (inactive) | –
32 | C#C[C@]1(O)CC[C@H]2[C@@H]3CCC4=CC(=O)CC[C@@H]4[C@H]3CC[C@@]21CC | inactive | – | –
33 | CCOC(=O)/C=C\C(=O)OCC | inactive | – | –
34 | NC(N)=NC(N)=NCCc1ccccc1 | inactive | – | –
35 | Cc1occc1S | – | 0.411% (inactive) | –
36 | C=C(C)C(=O)OCCCCCCCCCCCCCCCCCC | – | 0.563% [at 23.6 µM] (inactive) | –
37 | C=CCNc1nc(NCC=C)nc(N2CCN(C(c3ccc(F)cc3)c3ccc(F)cc3)CC2)n1 | – | – | inactive
38 | C=CC(=O)N1CCOCC1 | – | -0.0711% (inactive) | –
39 | O=[N+]([O-])c1ccc(/C=N\O)o1 | – | 0.88% [at 53 µM] (inactive) | –
40 | C1CCSC1 | – | -3.61% (inactive) | –
